Data reported in ChEMBL document CHEMBL3988442, “University of Dundee, Small-Polar-MMV Screening Library” (2021).
Values joined by “and” are separate entries in the source; they are usually repeats but may differ in a detail not shown here. Identical values can stand only once. For some assays here: Measured potencies and affinities stand elsewhere.

What was measured:
Design in all cases: scale not given: direction of the effect not stated beside the values
[1] = target: Protein translocase subunit SecA (Escherichia coli (strain K12)) (UniProt P10408); test: Assay to Identify E. coli SecA ATPase Inhibitors; assay type: functional; settings: 30 µM
[2] = target: T1, Ubiquitin-activating enzyme e1, putative (Leishmania donovani (strain BPK282A1)) (UniProt E9BSI1); test: Leishmania donovani Ubiquitin Activating Enzyme (LdE1); assay type: functional; settings: 30 µM
T1 sequence (whole entry): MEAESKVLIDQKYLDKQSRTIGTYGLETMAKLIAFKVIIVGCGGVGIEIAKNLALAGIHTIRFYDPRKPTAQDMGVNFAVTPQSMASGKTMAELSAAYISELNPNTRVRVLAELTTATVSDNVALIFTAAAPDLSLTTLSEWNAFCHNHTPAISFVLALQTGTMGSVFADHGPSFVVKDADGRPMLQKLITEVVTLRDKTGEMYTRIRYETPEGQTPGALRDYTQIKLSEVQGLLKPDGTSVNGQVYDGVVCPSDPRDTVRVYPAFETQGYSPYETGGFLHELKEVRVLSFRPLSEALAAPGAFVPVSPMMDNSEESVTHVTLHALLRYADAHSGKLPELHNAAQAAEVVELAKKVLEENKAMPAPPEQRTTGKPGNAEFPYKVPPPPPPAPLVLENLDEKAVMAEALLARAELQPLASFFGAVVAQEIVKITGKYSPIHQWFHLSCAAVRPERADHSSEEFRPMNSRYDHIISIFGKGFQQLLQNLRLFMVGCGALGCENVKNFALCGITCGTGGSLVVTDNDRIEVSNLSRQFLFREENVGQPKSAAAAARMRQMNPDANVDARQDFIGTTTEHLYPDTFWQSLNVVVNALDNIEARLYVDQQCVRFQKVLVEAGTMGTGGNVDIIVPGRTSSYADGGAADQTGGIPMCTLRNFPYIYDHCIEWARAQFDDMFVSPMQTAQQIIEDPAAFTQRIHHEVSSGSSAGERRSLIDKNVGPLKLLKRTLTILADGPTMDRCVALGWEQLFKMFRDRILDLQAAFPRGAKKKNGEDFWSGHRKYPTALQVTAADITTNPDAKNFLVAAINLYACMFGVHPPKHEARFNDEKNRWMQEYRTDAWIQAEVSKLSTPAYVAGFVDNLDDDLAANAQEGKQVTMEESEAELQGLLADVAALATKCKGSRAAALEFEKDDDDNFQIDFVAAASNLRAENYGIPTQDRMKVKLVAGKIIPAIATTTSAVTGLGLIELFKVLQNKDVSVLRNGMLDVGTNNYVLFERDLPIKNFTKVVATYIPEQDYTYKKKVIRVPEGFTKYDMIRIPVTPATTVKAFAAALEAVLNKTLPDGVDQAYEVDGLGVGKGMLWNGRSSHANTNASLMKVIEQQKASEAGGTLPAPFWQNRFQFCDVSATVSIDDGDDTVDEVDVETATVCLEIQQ

[3] = target: Sialic acid-binding Ig-like lectin 9 (Homo sapiens) (UniProt Q9Y336); test: Hs-Siglec9 ALPHAscreen SOP 20170721; settings: 10 µM
[4] = system: Trypanosoma cruzi; test: Trypanosoma cruzi phosphomannomutase and mannose-1-phosphate guanylyltransferase assay; assay type: functional; settings: 10 µM
[5] = target: T2, Arginase-2, mitochondrial (Homo sapiens) (UniProt P78540); test: in vitro enzyme assay to detect the production of urea directly proportional to the activity of Arginase II; assay type: functional; further: in the data most compounds retested in dose-response had high values
T2 sequence (whole entry): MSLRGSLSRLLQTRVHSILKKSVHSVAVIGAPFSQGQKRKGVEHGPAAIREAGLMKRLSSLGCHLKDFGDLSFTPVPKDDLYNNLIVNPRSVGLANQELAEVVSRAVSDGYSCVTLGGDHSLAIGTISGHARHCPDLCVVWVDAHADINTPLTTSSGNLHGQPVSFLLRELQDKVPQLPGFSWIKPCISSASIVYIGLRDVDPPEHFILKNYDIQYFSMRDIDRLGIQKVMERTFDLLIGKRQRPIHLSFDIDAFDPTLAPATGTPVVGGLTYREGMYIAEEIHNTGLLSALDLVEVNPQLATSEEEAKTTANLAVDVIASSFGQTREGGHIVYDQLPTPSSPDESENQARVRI

[6] = target: T3, Proteasome subunit beta (Trypanosoma cruzi) (UniProt O96673); test: Trypanosoma cruzi proteasome chymotrypsin-like activity (TcProtChymo) assay.; further: in the data most compounds retested in dose-response had high values; assay type: functional; settings: 9.37 µM
T3 sequence (whole entry): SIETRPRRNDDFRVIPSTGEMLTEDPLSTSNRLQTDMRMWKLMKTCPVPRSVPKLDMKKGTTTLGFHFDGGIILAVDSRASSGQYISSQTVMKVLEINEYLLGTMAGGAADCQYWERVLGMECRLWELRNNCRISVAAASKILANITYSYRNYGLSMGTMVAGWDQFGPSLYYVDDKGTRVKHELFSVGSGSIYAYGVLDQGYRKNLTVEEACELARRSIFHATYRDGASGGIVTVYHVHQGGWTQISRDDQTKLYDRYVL

[7] = system: N/A; test: Trypanosoma cruzi proteasome luciferase counter-screen; assay type: functional; settings: 9.37 µM
[8] = species: Homo sapiens; test: To identify inhibition of the IFN signalling (Jak-Stat) pathway via expression of an eGFP reporter gene under the control of an IFN-stimulated response element (ISRE) containing MxA promoter.; assay type: functional; settings: 30 µM
[9] = target: T4, Tyrosyl-tRNA synthetase, putative (Trypanosoma cruzi (strain CL Brener)) (UniProt Q4DSP6); test: Trypanosoma cruzi tyrosyl tRNA synthetase (TcYRS) _High Tyrosine SOP; assay type: functional; settings: 30 µM; further: in the data most compounds retested in dose-response had high values
T4 sequence (whole entry): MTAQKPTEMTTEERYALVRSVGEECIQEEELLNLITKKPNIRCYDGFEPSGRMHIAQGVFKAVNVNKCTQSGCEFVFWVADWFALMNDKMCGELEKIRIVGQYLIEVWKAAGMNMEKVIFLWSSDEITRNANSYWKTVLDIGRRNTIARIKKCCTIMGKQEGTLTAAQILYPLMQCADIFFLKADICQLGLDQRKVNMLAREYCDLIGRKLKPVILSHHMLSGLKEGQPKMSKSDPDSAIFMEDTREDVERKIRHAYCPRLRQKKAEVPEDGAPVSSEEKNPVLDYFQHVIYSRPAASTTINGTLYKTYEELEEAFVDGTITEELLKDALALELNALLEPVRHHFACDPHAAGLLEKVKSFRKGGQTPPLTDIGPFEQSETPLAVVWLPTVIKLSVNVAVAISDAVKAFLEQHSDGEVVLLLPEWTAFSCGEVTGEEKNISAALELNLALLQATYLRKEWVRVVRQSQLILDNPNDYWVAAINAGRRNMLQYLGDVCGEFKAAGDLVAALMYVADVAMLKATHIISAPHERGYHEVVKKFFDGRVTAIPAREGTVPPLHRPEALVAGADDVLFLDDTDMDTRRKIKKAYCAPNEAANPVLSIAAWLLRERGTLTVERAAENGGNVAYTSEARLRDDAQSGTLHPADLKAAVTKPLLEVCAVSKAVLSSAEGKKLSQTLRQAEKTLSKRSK

[10] = target: T4, Tyrosyl-tRNA synthetase, putative (Trypanosoma cruzi (strain CL Brener)); test: Trypanosoma cruzi tyrosyl tRNA synthetase (TcYRS) SOP; assay type: functional; settings: 30 µM
[11] = target: Chromo domain-containing protein 1 (Saccharomyces cerevisiae (strain ATCC 204508 / S288c) (Baker's yeast)) (UniProt P32657); test: ScCHD-1 Enzyme Inhibition Assay; assay type: functional; settings: 30 µM; further: in the data most compounds retested in dose-response had high values
Chromo domain-containing protein 1 (Saccharomyces cerevisiae (strain ATCC 204508 / S288c) (Baker's yeast)), sequence (P32657 whole entry, the tested form may be a part): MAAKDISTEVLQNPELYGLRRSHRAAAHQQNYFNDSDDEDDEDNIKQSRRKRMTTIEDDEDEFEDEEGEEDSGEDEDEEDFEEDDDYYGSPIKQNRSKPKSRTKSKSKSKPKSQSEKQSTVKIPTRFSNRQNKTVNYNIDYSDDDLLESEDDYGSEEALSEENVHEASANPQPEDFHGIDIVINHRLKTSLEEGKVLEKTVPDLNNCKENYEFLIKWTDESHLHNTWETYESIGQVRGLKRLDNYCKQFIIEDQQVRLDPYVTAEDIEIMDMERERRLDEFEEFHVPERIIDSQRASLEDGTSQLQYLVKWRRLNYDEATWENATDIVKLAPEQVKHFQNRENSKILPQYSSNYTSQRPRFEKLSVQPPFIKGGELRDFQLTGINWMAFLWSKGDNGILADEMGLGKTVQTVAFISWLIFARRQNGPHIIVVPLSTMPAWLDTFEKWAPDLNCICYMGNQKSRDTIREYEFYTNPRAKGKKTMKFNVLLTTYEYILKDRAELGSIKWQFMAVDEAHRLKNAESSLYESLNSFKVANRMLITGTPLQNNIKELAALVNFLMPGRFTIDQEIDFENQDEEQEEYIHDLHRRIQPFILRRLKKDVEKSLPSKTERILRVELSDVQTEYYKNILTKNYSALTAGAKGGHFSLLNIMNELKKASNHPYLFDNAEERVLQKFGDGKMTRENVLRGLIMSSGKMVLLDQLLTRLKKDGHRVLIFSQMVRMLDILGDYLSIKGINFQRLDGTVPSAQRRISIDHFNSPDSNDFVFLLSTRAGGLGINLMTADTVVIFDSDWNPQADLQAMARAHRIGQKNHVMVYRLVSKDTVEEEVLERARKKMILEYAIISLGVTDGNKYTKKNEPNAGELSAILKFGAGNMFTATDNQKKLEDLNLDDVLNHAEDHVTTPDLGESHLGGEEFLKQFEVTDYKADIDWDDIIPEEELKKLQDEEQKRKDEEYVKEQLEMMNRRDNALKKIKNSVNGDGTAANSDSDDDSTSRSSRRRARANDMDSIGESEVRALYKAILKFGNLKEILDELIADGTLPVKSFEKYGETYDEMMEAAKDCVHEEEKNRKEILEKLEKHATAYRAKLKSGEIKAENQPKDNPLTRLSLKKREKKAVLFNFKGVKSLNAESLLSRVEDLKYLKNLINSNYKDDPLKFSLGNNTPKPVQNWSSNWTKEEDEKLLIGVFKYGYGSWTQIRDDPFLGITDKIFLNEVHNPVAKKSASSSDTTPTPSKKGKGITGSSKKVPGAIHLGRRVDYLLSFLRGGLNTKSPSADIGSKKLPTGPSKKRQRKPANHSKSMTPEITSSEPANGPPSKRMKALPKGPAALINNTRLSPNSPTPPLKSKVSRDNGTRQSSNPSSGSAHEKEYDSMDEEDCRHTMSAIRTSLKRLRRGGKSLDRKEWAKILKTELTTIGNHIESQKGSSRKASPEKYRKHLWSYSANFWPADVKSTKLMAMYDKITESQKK

Sialic acid-binding Ig-like lectin 9 (Homo sapiens), sequence (Q9Y336 whole entry): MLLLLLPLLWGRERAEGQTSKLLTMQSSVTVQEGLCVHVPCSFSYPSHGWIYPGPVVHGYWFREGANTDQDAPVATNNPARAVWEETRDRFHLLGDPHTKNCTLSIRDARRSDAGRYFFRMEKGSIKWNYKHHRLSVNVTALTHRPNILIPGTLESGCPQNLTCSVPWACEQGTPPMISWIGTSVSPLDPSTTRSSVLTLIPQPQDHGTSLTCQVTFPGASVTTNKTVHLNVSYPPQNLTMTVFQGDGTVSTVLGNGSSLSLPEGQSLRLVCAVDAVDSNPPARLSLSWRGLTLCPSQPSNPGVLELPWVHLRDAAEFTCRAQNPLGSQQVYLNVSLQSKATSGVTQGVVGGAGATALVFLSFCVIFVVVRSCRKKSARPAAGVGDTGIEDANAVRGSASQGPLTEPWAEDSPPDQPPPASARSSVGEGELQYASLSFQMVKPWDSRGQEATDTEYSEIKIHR
Protein translocase subunit SecA (Escherichia coli (strain K12)), sequence (P10408 whole entry): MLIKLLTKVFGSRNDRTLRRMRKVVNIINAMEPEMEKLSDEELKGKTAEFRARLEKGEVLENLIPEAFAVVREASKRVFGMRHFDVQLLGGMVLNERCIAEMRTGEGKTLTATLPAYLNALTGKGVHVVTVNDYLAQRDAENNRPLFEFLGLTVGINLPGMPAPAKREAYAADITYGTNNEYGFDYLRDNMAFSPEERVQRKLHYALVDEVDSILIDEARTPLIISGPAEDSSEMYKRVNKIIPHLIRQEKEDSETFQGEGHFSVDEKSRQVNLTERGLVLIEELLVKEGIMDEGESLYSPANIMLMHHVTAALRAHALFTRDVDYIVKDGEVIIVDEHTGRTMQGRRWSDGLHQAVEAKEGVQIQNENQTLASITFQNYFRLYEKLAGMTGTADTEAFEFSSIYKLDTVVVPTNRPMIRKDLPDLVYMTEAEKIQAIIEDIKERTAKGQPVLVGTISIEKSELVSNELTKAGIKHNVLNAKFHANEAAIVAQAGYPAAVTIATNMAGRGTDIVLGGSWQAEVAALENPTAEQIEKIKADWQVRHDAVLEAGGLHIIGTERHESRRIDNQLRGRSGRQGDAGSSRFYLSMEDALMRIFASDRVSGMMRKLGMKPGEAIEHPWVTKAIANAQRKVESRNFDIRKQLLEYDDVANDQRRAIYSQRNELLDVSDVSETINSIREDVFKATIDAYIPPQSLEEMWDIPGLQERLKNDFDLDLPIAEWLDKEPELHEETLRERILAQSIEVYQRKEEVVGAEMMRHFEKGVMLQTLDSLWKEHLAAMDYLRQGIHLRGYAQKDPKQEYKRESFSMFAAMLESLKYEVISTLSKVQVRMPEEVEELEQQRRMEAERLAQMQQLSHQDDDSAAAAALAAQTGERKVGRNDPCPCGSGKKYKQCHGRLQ

## COc1ccc(-c2ccnc3c2C(=O)CCC3)cc1
[1]
  Percent Effect: 0.627%
[2]
  Percent Effect: 22.7%
[3]
  Percent Effect: -8.36%
[4]
  Percent Effect: 0.789%
[5]; 33.3 µM
  Percent Effect: 0.885%
[6]
  Percent Effect: 78.1% and 77.9% and 84.4%
[7]
  Percent Effect: 54.8% and 45.5%
[8]
  Percent Effect: 22.2%
[9]
  Percent Effect: 2.12%
[10]
  Percent Effect: 7.5%
[11]
  Percent Effect: -22.2%

## Cc1nc(N)sc1C(=O)N1CCCC(c2nccn2CCCN(C)C)C1 (stereo unspecified)
[1]
  Percent Effect: -5.86%
[2]
  Percent Effect: 10.8%
[3]
  Percent Effect: 10.2%
[4]
  Percent Effect: 7.47%
[5]; 30 µM
  Percent Effect: 9.19%
[5]; 33.3 µM
  Percent Effect: -3.15%
[6]
  Percent Effect: 13.2%
[8]
  Percent Effect: 7.55%
[9]
  Percent Effect: 11.2%
[10]
  Percent Effect: 9.76%
[11]
  Percent Effect: 95.1%

## Cc1nc(C)c(C(=O)OCCNc2ncccc2C#N)s1
[1]
  Percent Effect: -3.81%
[2]
  Percent Effect: 10.4%
[3]
  Percent Effect: 12.8%
[4]
  Percent Effect: -7.09%
[5]; 33.3 µM
  Percent Effect: 1.02%
[6]
  Percent Effect: 71.6% and 65.6% and 62.3%
[7]
  Percent Effect: 28.5% and 30.6%
[8]
  Percent Effect: 32.9%
[9]
  Percent Effect: 2.94%
[10]
  Percent Effect: 9.41%
[11]
  Percent Effect: 0.0387%

## COc1ccc(C(=O)N2C[C@@H](CN3CCOCC3)[C@@H](CO)C2)c(C)c1
[1]
  Percent Effect: -3.12%
[2]
  Percent Effect: 0%
[3]
  Percent Effect: 14.3%
[4]
  Percent Effect: 7.47%
[5]; 33.3 µM
  Percent Effect: 6.64%
[6]
  Percent Effect: 1.71%
[8]
  Percent Effect: -27.6%
[9]
  Percent Effect: 1.6%
[10]
  Percent Effect: 9.76%
[11]
  Percent Effect: -1.95%

## CN1[C@H](Cn2cccn2)C[C@@H]2CN(C(=O)Cc3cccs3)CC[C@@H]21
[1]
  Percent Effect: -4.49%
[2]
  Percent Effect: 11.7%
[3]
  Percent Effect: -0.662%
[4]
  Percent Effect: -3.56%
[5]; 33.3 µM
  Percent Effect: -1.83%
[6]
  Percent Effect: 9.53%
[8]
  Percent Effect: 18.5%
[9]
  Percent Effect: 6.76%
[10]
  Percent Effect: 0%
[11]
  Percent Effect: -10.4%

## Nc1nc(CCC(=O)N2CCOC(CC3CCCCC3)C2)cs1 (stereo unspecified)
[1]
  Percent Effect: -7.43%
[2]
  Percent Effect: 0%
[3]
  Percent Effect: 6.25%
[4]
  Percent Effect: 11.3%
[5]; 30 µM
  Percent Effect: 3.78%
[5]; 33.3 µM
  Percent Effect: -2.45%
[6]
  Percent Effect: 3.25%
[8]
  Percent Effect: 10.9%
[9]
  Percent Effect: 9.04%
[10]
  Percent Effect: 19.5%
[11]
  Percent Effect: 5.38%

## Cc1ccc(N2CC[C@H]3O[C@@H](C(=O)NCc4ccco4)CC[C@H]32)nn1
[1]
  Percent Effect: -3.84%
[2]
  Percent Effect: 11.7%
[3]
  Percent Effect: -7.1%
[4]
  Percent Effect: 0.487%
[5]; 33.3 µM
  Percent Effect: 4.05%
[6]
  Percent Effect: 34.9% and 42.6% and 44.7%
[7]
  Percent Effect: 17.7% and 15.6%
[8]
  Percent Effect: 2.02%
[9]
  Percent Effect: 12.1%
[10]
  Percent Effect: 12.8%
[11]
  Percent Effect: -1.01%

## CN(C)c1cc(CNC(=O)Nc2ccc(F)cc2)ccn1
[1]
  Percent Effect: 2.4%
[2]
  Percent Effect: 17.9%
[3]
  Percent Effect: -9.83%
[4]
  Percent Effect: 3.29%
[5]; 33.3 µM
  Percent Effect: 0.41%
[6]
  Percent Effect: 47.8% and 47.4% and 50.2%
[7]
  Percent Effect: 25.9% and 25.6%
[8]
  Percent Effect: 6.94%
[9]
  Percent Effect: 7.18%
[10]
  Percent Effect: 25.3%
[11]
  Percent Effect: -3.18%
